# Assay results taken from PubChem BioAssay (NCATS).
# Inconclusive results are not listed. A number with no mark means an inactive call. The source made the active and inactive calls. Calls come from the whole dose curve; as a rule, active = well fitted inhibition curve with a large enough effect; inconclusive = small, poorly fitted or top-dose-only effect; inactive = flat fitted curve, though single readings scatter.
# Tested on: MCC-26
# Assay: qHTS assay to identify novel small-molecules to repurpose for Merkel cell carcinoma treatment (AID 1296009); note: nearly all actives have a fitted effect of over 60% in size
# Details: MCC and control cell lines, CellTiter-Glo viability, 72 h; series mostly up to 46 µM; activity change, negative = cytotoxicity: at the top concentration
# Description: MCC is a rare and aggressive neuroendocrine skin cancer with limited treatment options. Approximately 80% of MCCs have the Merkel cell polyomavirus (MCPyV) DNA integrated into the host genome (virus-positive: VP-MCC) and viral oncogenes drive oncogenesis. The remaining MCCs are virus-negative (VN-MCC) and are caused by UV mutagenesis. To identify novel treatments for VP-MCC and/or VN-MCC we screened three VP-MCC cell lines (WAGA, MKL-1, MKL-2), three VN-MCC cell lines (MCC-13, MCC-26, UISO), and four immortalized, non-transformed control cell lines (HaCaT, HEK293T, CRL7250, NIH-3T3) against ~2,400 compounds in the NCGC Pharmaceutical Collection (NPC) and ~1,900 compounds in the Mechanism Interrogation PlatE (MiPE). Using cell viability as a readout (CellTiter-Glo assay) we found both overlapping and distinct drugs that can be repurposed for the treatment of VP-MCC and VN-MCC.
# A high-throughput screen was conducted in 1536-well white flat bottom plates (Corning) on a Kalypsys robotic system. Cell lines WAGA, MKL-1, MKL-2, MCC-13, MCC-26, UISO, HaCaT, HEK293T, CRL7250, and NIH-3T3 were screened against 2 small molecule annotated drug libraries NPC and MIPE in dose response (8 and 11 pt. respectively) measuring cell viability after 72 hours of incubation. […] A 1,536 pintool (Kalypsys) was used to transfer 23 nL of compound in DMSO to the 1,536-well assay plates. After 72 hr incubation at 37 degree celsius, 2.5 uL of CellTiter-Glo (Promega) was dispensed into each well using a BiorapTR. Plates were incubated at room temperature for 10 min, transferred to a ViewLux (PerkinElmer) and the luminescence was recorded using an exposure time of 2 seconds. Relative luminescence units (RLUs) were normalized to in-plate controls (no cells as a positive (cytotoxicity) control, DMSO as negative control) and the normalized data was processed using NCATS in-house software.
# % is set by controls: 0 for no effect and ±100 for the full control effect; potency is the fitted concentration of half-maximal effect.
SMILES,"activity change, negative = cytotoxicity",Potency
CCCCCCOc1ccccc1C(N)=O,-13.4%,
CCCCCCCC/C=C/C(=O)O,-0.82%,
CCOC(=O)c1ccccc1O,7.36%,
CN(C)[C@@H]1C(=O)C(C(=O)NCN2CCCC2)=C(O)[C@@]2(O)C(=O)C3=C(O)c4c(O)cccc4[C@@](C)(O)C3C[C@@H]12 (stereo not given in full),5.13%,
CCC1C(=O)OCC1Cc1cncn1C (stereo not given),1.34%,
Nc1c(CC(=O)O)cccc1C(=O)c1ccc(Br)cc1,4.12%,
CCCCCCCCCCCCCCCC(=O)OC(C)C,16.9%,
CCCOC(=O)c1ccc(O)cc1,-3.16% [at 92.7 µM],
O=C(O)Cc1cccc(-c2cc(CCCCCCc3ccc(O[C@H]4O[C@H](CO)[C@@H](O)[C@H](O)[C@@H]4O)c(-c4cccc(CC(=O)O)c4)c3)ccc2O[C@H]2O[C@H](CO)[C@@H](O)[C@H](O)[C@@H]2O)c1,4.83% [at 0.597 µM],
CC(N)C(=O)OC(C)(C)Cc1ccc(Cl)cc1 (stereo not given),-10.8%,
Clc1ccccc1-c1nc(-c2ccncc2)no1,-1.21%,
Nc1ccc(O)c([N+](=O)[O-])c1,11% [at 92.7 µM],
Nc1ccc(O)c(C(=O)O)c1,12.9%,
Cc1nc2ccccc2n1Cc1ccc(Cl)cc1,-13.4%,
C/C(=N\O)c1ccc(OCC(=O)N2CCCCC2)cc1,-14.1%,
CC(C)OC(=O)c1cc(C(=O)OC(C)C)cc([N+](=O)[O-])c1,6.23% [at 92.7 µM],
C#C[C@]1(O)CC[C@H]2[C@@H]3CCc4cc(O)ccc4[C@H]3CC[C@@]21C,-20.8%,
c1ccc2sc(SN3CCOCC3)nc2c1,0.525%,
CCCCCCCCCCCCOCCO,9.62%,
COc1cc(NC(C)CCCN)c2ncccc2c1 (stereo not given),-12.3%,

SMILES,"activity change, negative = cytotoxicity",Potency
O=Cc1ccc(O)c(O)c1O,-4.69%,
O=C(O)/C=C\C(=O)O,-2.43%,
O=C(/C=C/c1ccccc1)NCCO,-0.844%,
Nc1cc(-c2ccncc2)c[nH]c1=O,7.34%,
O=C(OCc1ccccc1)c1ccccc1,6.94%,
[O-][n+]1ccccc1SSc1cccc[n+]1[O-],,0.146 µM (active)
O=C(Nc1ccc(C(=O)O)c(O)c1)c1ccccc1,0.248%,
O=C(CCN1CCN(CCO)CC1)N1c2ccccc2Sc2ccc(C(F)(F)F)cc21,-0.133%,
CNC(=O)c1c(I)c(NC(=O)CCCCC(=O)Nc2c(I)c(C(=O)O)c(I)c(C(=O)NC)c2I)c(I)c(C(=O)O)c1I,-15.2%,
COc1cccc2c1C(=O)c1c(O)c3c(c(O)c1C2=O)C[C@@](O)(C(=O)CO)C[C@@H]3O[C@H]1C[C@H](N)[C@H](O[C@@H]2CCCCO2)[C@H](C)O1,,7.5 µM (active)
CO[C@@]1(NC(=O)Cc2cccs2)C(=O)N2C(C(=O)O)=C(COC(N)=O)CS[C@@H]21,16%,
O=C(O)Cc1ccc(-c2ccccc2)cc1,13.2%,
NCCO,5.36% [at 92.7 µM],
CN1CC(=O)N/C1=N/C(=O)Nc1cccc(Cl)c1,6.83%,
COc1cc2c3cc1Oc1cc(ccc1O)C[C@@H]1c4c(cc(OC)c(O)c4Oc4ccc(cc4)C[C@@H]3N(C)CC2)CC[N+]1(C)C,-0.724%,
O=C(O)Cc1ccc2c(c1)C(=O)c1ccccc1CO2,4.23%,
Nc1ccc([N+](=O)[O-])cc1O,-4.21% [at 92.7 µM],
Cc1c(Nc2ncccc2C(=O)O)cccc1C(F)(F)F,1.22%,
CC(C)(C)c1nnc(NS(=O)(=O)c2ccc(N)cc2)s1,-7.17%,
COc1ccnc2c1CCCCC2S(=O)c1nc2ccccc2[nH]1 (stereo not given),14.7%,
